# Mdm2 MdmX PPI = human Mdm2/MdmX binding inhibition; O15151+Q00987; SaOS-2 split-luciferase Mdm2/MdmX complementation, luminescence; inhibition, % at 8 µM; 330,000 compounds, 3% hits;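 active = inhibition of at least 50% at 8 µM in the primary screen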
# Target sequence (O15151 whole entry, looked up): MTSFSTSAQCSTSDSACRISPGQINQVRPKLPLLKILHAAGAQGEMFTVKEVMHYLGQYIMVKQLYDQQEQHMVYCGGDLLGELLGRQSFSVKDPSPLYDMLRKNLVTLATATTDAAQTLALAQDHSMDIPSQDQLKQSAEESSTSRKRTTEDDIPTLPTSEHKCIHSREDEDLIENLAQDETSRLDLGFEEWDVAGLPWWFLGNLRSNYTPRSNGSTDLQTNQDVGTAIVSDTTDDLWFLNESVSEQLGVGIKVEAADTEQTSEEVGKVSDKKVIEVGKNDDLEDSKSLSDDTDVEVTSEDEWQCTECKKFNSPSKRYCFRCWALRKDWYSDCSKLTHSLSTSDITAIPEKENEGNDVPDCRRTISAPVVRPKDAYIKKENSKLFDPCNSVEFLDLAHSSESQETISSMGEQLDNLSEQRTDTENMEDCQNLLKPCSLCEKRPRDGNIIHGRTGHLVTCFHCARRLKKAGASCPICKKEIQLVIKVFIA
# Target sequence (Q00987 whole entry, looked up): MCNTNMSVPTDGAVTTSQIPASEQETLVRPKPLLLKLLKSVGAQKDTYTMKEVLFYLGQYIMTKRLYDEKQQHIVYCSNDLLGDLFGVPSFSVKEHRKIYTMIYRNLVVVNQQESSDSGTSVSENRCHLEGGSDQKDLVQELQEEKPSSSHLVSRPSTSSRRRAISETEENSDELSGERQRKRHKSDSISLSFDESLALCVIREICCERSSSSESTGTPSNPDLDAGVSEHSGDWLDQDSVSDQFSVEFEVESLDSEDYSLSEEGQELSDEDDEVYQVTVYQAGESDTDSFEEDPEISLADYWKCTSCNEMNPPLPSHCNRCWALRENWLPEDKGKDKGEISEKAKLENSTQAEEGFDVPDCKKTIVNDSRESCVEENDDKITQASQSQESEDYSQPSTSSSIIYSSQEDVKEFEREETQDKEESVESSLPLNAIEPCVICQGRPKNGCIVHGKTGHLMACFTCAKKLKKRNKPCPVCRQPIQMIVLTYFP
# Gli-Sufu block = Gli-Sufu pathway antagonism; Sufu-KO-LIGHT fibroblasts, Gli luciferase reporter luminescence; inhibition, % at 5 µM; 340,000 compounds, 0.74% hits;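 active = inhibition above about 55%, limit read from the data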;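 note: 0% = DMSO-treated cells and 100% = wells with medium but no cells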
# 697 NFkB inh = lowers PMA/ionomycin-induced NF-kB signal in 697 B cells. 697 B-cell NF-kB luciferase reporter, 16 h. inhibition, % at 4 µM. 330,000 compounds, 0.33% hits. AID 435022; in the data active = inhibition above about 35%
# Jurkat NFkB inh = inhibitors of the PMA/ionomycin-induced NF-kB reporter in Jurkat cells; PMA/ionomycin-induced NF-kB luciferase reporter, luminescence; inhibition, % at 4 µM; 330,000 compounds, 0.53% hits; in the data active = inhibition above about 50%
# Shn3 inh set2 = inhibitors of Schnurri-3 3'UTR reporter in osteoblasts; inhibition, % at 12.5 µM; AID 588674; 360,000 compounds, 0.52% hits; Clone20 osteoblast Shn3 3'UTR firefly luciferase, 24 h;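 active = mean inhibition of at least 75% with every replicate also reaching 75%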;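 note: 0% = median of neutral control wells and 100% = pilot-screen positive control compound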
# Mdm2 MdmX conf = human Mdm2/MdmX binding inhibition, confirmed; shares compounds with Mdm2 MdmX PPI; luminescent assay; inhibition, % at 8 µM; 10,000 compounds, 55% hits; AID 489028; in the data active = inhibition above about 40%
# Full FLuc ctr = counter-screen for Mdm2/MdmX inhibitors: full-length luciferase | SaOS-2 full-length luciferase counterscreen, luminescence | 6,200 compounds, 77% hits | AID 504607 | inhibition, % at 8 µM | shares compounds with Mdm2 MdmX PPI;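 active = mean inhibition at 8 µM reaching about 37%, which flags the compound as non-specific, limit read from the data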;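 note: p53-null SaOS-2 cells with luciferase driven by a doxycycline-inducible promoter; compound on cells about two nights before reading with doxycycline added after day one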
# The depositor's hits bear a star; . = no result shown. Most compounds without a hit are left out; they make up all but 3.8% or so of the library.
SMILES,Mdm2 MdmX PPI,Gli-Sufu block,697 NFkB inh,Jurkat NFkB inh,Shn3 inh set2,Mdm2 MdmX conf,Full FLuc ctr
O=C1c2ccccc2C(=O)C1c1ccc(Cl)cc1,0,-6,-16,-12,4,.,.
O=[N+]([O-])c1cnc(Sc2ccncn2)s1,97*,5,9,28,28,100*,52*
Cc1cn(C2CCCCC2)c(=O)[nH]c1=O,.,-11,.,.,-45,.,.
CCOc1cc(NC(=O)c2ccccn2)c(OCC)cc1NC(=O)c1ccc(Cl)cc1,56*,13,-16,16,14,18,.
Cc1cc(C)n(-c2nc(N(c3ccccc3)c3ccccc3)nc(-n3nc(C)cc3C)n2)n1,100*,43,-32,16,78,100*,58*
c1ccc(-c2nc3nc4ccccc4nc3n2Cc2ccco2)cc1,-37,7,-164,-82,-43,.,.
Cc1ccc2occ(/C=N/NC(=O)c3ccccc3O)c(=O)c2c1,81*,-4,-19,16,30,66*,46*
COc1ccc(CSc2ccc(S(=O)(=O)N3CCCC3)cn2)cc1F,.,.,.,.,27,.,.
C=CCOc1ccc(-c2nc3c(c(=O)[nH]c(=O)n3CCCC)n2C)cc1Br,70*,14,-9,13,2,-3,.
CCOc1cccc(C(=O)Nc2cccc(C(C)=O)c2)c1,-1,-35,-11,-27,2,.,.
O=C(NC1CCN(Cc2ccc(Cl)cc2)CC1)c1cn(-c2ccccc2)nc1-c1cccnc1,53*,16,12,19,35,32,.
COc1cc(NC(=O)[C@@H]2CCCN2S(=O)(=O)c2cccc3cccnc23)cc(OC)c1OC,28,-3,13,-16,6,.,.
CCCCCOC(=O)C1=C(C)NC(=O)NC1c1ccc2c(c1)OCO2 (stereo not given),8,28,-2,16,0,.,.
Cc1cccc(C(=O)N[C@H](C(=O)Nc2nnc(C3CC3)s2)C(C)C)c1,-5,-1,-9,7,-5,.,.
CCN(CC)CCNC(=O)c1ccc(Sc2ccc(Cl)cc2)c(NC(C)=O)c1,22,11,-30,-12,7,.,.
Cc1cc(C)c(C#N)c(SCC(=O)c2ccc(Cl)cc2Cl)n1,74*,.,33,6,20,73*,70*
Cc1ccccc1OCC(=O)Nc1nnc(C2CCCC2)s1,17,-4,9,4,-16,.,.
Cc1ccc(NC(=O)COc2ccccc2CNC(C)(C)CC(C)(C)C)cc1,90*,-12,1,5,31,53*,59*
COc1cc(C(=O)ON=C2C3CC4CC(C3)CC2C4)cc(OC)c1OC,95*,-3,-35,6,3,27,.
O=C(NCc1cccnc1)c1cn(-c2ccccc2)nc1-c1ccccc1,-12,-12,16,-5,-49,.,.
COc1cccc(N(C(=O)c2csnn2)C(C(=O)NC2CCCC2)c2ccccc2)c1 (stereo not given),13,-9,-2,3,0,.,.
CCCC1=Nc2cc(C(=O)NCCCOC(C)C)ccc2Sc2ccccc21,50*,-3,-90,46,34,66*,71*
COc1ccc2[nH]c3c(c2c1)CCN1C(=O)C(CC(=O)NC/C=C(\C)CCC=C(C)C)C[C@H](C(=O)N(C(C)C)C(C)C)[C@@]31C (stereo not given in full),84*,3,5,.,58,8,.
O=C(Cc1ccccc1)N/N=C/c1cc(Br)cc(Br)c1O,59*,13,13,-10,25,73*,44*
Cc1sc2nc(-c3ccccn3)[nH]c(=O)c2c1-c1ccccc1,57*,-16,-62,-27,32,31,.
SMILES,Mdm2 MdmX PPI,Gli-Sufu block,697 NFkB inh,Jurkat NFkB inh,Shn3 inh set2,Mdm2 MdmX conf,Full FLuc ctr
Cc1cc(C(=O)CN2C(=O)C(=O)N(Cc3ccccc3)C2=O)c(C)n1Cc1ccccc1,31,-4,-2,-3,0,.,.
COc1ccccc1C(=O)Nc1nc2ccc(S(C)(=O)=O)cc2s1,53*,-39,-7,-50,-27,-6,.
Cc1c(C(=O)N2CCN(CC(=O)Nc3ccccc3Cl)CC2)oc2ccc(Br)cc12,40,-5,22,-12,6,.,.
O=C(N/N=C/c1c(O)ccc2ccccc12)c1ccc(CO)nc1,69*,17,-11,35,82,66*,36*
CCC(=O)Nc1ccc(-c2cc(-c3ccccc3)nc(-c3ccc(NC(=O)CC)cc3)n2)cc1,84*,10,-27,2,65,38,64*
CCCCN(C=O)c1c(CC)nc2ccc(C(=O)NCc3ccc4c(c3)OCO4)cn12,.,.,.,.,6,.,.
COCCCNc1c2c3c(cccc3[nH]c1=O)C(=O)c1ccccc1-2,57*,-18,0,-26,-2,58*,86*
COc1ccccc1N1C(=O)CC(N(O)c2ccccc2)C1=O (stereo not given),1,-2,9,3,-10,.,.
CC(C)(C)OC(=O)NCc1ccc(NC(=O)c2nc[nH]c2C(=O)NCCCNC(=O)c2[nH]cnc2C(=O)Nc2ccc(CNC(=O)OC(C)(C)C)cc2)cc1,86*,5,10,-7,9,20,.
Cc1sc2ncnc(N3CCN(S(=O)(=O)c4ccc(Br)cc4)CC3)c2c1C,14,50,-39,17,83,.,.
CCC(=O)N/C(N)=N/c1nc(C)c2cc(C)c(C)cc2n1,74*,6,-15,21,17,57*,69*
Oc1c(Cl)cc(Cl)cc1C=Nc1ccc(Br)cc1,92*,-94,-12,-11,8,52*,60*
Cc1cc(NC(=O)c2cccs2)n(-c2nc3ccccc3[nH]2)n1,40,.,-5,2,13,.,.
CC(C)(C)c1ccc(OCC(=O)N/N=C/c2cc(Br)ccc2OC(=O)c2ccco2)cc1,82*,-10,21,-2,51,79*,27

# Source: PubChem (several laboratories)
